Experimental data: PubChem BioAssay AID652054 (National Center for Advancing Translational Sciences (NCATS), 2013)
Among all 360,000 compounds or so, about 9,100 (2.5%) were called active. About 4% were inconclusive and are not listed. The sample as a whole holds a higher share of actives than the screen did. Values without a mark were called inactive. No stated cut-off is given here; in the data, active means max response below about -50%; inconclusive means no clear call, values can overlap the other calls; inactive means above that.

Biological target: D(3) dopamine receptor (Homo sapiens) (UniProt P35462)
Test: qHTS of D3 Dopamine Receptor Antagonist: qHTS
Conditions: D3R cells, DiscoveRx beta-arrestin luminescence, antagonist mode; active compounds read low
Source text: D3 DARs represent a very important target for the treatment of several neuropsychiatric disorders. Indeed, one of the most promising therapeutic applications for the D3 DAR is in the area of addiction and related disorders. […] These findings have been observed with a number of addictive substances including cocaine, amphetamine, nicotine, and alcohol. […] Antagonism of the D3 DAR may also be therapeutic in the treatment of schizophrenia or psychosis. […] Since the D3 DAR is expressed in areas of the CNS associated with the control of mood and emotion, it has been hypothesized that selective antagonism of the D3 DAR may be effective in treating psychosis without inducing the motor side effects typically seen with D2 DAR antagonists.
This part of the project aims to discover novel antagonist.
NIH Chemical Genomics Center [NCGC]
NIH Molecular Libraries Probe Centers Network [MLPCN]
Assay Submitter (PI): David Sibley, NINDS
Freshly passaged cells are plated in 1536 well white, solid bottom plates at a density of 1500 cells/well in 3microl of complete media. After an overnight incubation at 37 degrees C in 5% CO2, cells are loaded with 23nl of test compound from the compound library (as well as dopamine controls) using a 1536 pintool and incubated at 37 degrees C for 90 minutes. Two microliters of DiscoveRx reagent is then added to all cells, and they are incubated for an additional 30 - 60 minutes at room temperature. Following incubation, luminescence is measured on a ViewLux CCD-based luminometer reader using a 20 sec exposure time.
On the % scale 0 is the no-effect control and ±100 the full control effect.

Chain of D(3) dopamine receptor (Homo sapiens) (P35462 whole entry, looked up): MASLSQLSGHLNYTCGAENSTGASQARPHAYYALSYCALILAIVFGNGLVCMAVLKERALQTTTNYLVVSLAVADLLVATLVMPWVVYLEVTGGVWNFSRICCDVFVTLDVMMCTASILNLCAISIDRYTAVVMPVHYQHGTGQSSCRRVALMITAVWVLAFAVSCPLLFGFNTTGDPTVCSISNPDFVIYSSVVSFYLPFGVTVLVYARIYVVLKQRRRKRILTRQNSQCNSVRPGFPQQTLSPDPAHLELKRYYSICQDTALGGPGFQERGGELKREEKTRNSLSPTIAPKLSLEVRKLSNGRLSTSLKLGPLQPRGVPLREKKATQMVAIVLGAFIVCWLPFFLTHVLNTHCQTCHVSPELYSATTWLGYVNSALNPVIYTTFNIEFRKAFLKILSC

Structure (SMILES) | max response, negative = inhibition
Nc1cc(C(=O)N2CCN(c3ccccc3Cl)CC2)ccc1N1CC2CC(C1)c1cccc(=O)n1C2 (configuration not stated) | 27.4%
C/C=C(\C)C(=O)NCCN1C2=NC[C@H](Cc3ccc(O)cc3)N2C[C@@H]1Cc1ccc(OC)cc1 | -17.1%
COc1ccc(-c2nc(CS(=O)CC(=O)NCc3ccccc3)c(C)o2)cc1OC (configuration not stated) | -17%
CC(=O)N1CCN(CC(C)(C)NS(=O)(=O)c2ccc(C)cc2)CC1 | 0.902%
NC(=O)C1(Nc2ccccc2Cl)CCCC1 | -22%
O=C(NCc1nnc(SCC(=O)N2CCCCCC2)o1)c1ccc(F)cc1 | -15.6%
COc1ccc2c(c1)c(=Cc1ccc(N(C)C)cc1)c1cc(-c3ccccc3)[n+](C)n12 | -65.2% (active)
O=S1(=O)C[C@@H](N2CCN(CCO)CC2)[C@H](COCc2ccccc2)N1 | 1.72%
COc1cccc(NC(=O)[C@H](Cc2c[nH]c3ccccc23)NC(=O)[C@@H]2Cc3ccccc3CN2)c1 | 0%
COc1cccc(/C=C2\SC(=S)N(CCCC(=O)N3CCOCC3)C2=O)c1 | -20.9%
COc1c(C)cc(C(O)c2ncc(-c3cccc(C(F)(F)F)c3)[nH]2)cc1C (configuration not stated) | 0%
CC1C(=O)N(Cc2cn(CC3CCCCC3)nn2)CCS(=O)(=O)N1Cc1ccc(-c2cccc(N(C)C)c2)cc1 (configuration not stated) | 0%
O=C(Nc1cccc(Cl)c1)c1cc([N+](=O)[O-])ccc1N1CCN(CCO)CC1 | -13.4%
COc1ccc(S(=O)(=O)N[C@@H]2C=C[C@@H](CC(=O)N3CCc4ccccc4C3)O[C@@H]2CO)cc1 | -0.0851%
Cc1ccc(C(=O)N/C(=C/c2cccnc2)C(=O)O)cc1 | 0%
N#Cc1ccc(C(=O)Nc2nc(-c3cccs3)c(C(=O)C(F)(F)F)s2)cc1 | -58.8% (active)
CC1(C)CC(=O)C=C(c2ccc(COC(=O)c3cc(F)cc(F)c3)cc2)C1=O | -13.6%
Cc1ccccc1-c1nc(NC(C)C)nc2cc(-c3ccccc3)sc12 | 21.7%
COc1cc2[nH]c(=O)n(CCC(=O)NC3CCN(Cc4ccccc4)CC3)c(=O)c2cc1OC | -7.24%
CCCOc1ccc(C2C(C(=O)c3ccc(C)o3)=C(O)C(=O)N2CCCn2ccnc2)cc1 (configuration not stated) | -63.3% (active)
O=C(NC1CCN(Cc2ccccc2)CC1)c1ccc(Oc2cc(Cl)cc(Cl)c2)o1 | -87.6% (active)
COc1ccc(N2CCN(CCNC(=O)Nc3cc(Cl)ccc3Cl)CC2)cc1 | -2.75%

Structure (SMILES) | max response, negative = inhibition
O=C(Nc1cc(Br)ccc1F)c1nc[nH]c1C(=O)NCc1ccccc1 | -14.4%
COc1ccc(C(=NN)c2ccc(OC)cc2)cc1 | -10.2%
COC(=O)c1ccc2nc(-c3ccc(Cl)cc3)c(Cc3cccc(F)c3)n2c1 | 88.8%
O=C(NC1CCCC1)C1c2ccccc2OCC(=O)N1Cc1ccccc1 (configuration not stated) | 4.78%
COc1cccc(CNC(=O)Cc2csc(Nc3nc(=S)[nH]c4ccccc34)n2)c1 | 11.5%
CC(=O)Nc1cc(-c2ccc(N3CCN(C)CC3)cc2)cn2c(-c3cccc(C(=O)N(C)C)c3)cnc12 | 9.1%
CCCS(=O)(=O)NC(=O)C1(C)CCCN(C(=O)c2cccs2)C1 (configuration not stated) | -7.3%
CC(C)n1ncc2c(C(=O)N3CCN(Cc4cccs4)CC3)cc(C3CC3)nc21 | -22.9%
O=C(COC(=O)c1ccccc1)c1ccc2c(c1)OCCO2 | -5.24%
CCc1nc2c(OCc3ccc(C(F)(F)F)cc3)cccn2c1N(C)C(=O)CC(C)C | 3.13%
Cc1ccccc1CN1C(=O)CSCC1(C)C(=O)Nc1c(C)cccc1C (configuration not stated) | 4.29%
COc1cccc(C(O)Cc2nc3ccccc3n2C)c1OC (configuration not stated) | 9.46%
CN(c1cccc(NC(=O)c2ccc(CN3CCc4ccccc4C3)cc2)c1)S(C)(=O)=O | -69.7% (active)
COc1ccc([C@H]2CC(=O)C=C(c3ccc(C)cc3)C2)cc1 | -60.5% (active)
Clc1ccc(-c2cccc3nccn23)cc1 | 0%
Cc1cccc(C)c1Cn1c(C)c(C(=O)NCc2cccc(Cl)c2)sc1=O | -105% (active)
O=C(NC1CCCCC1)C(c1cc2ccccc2o1)n1c(=O)c(-c2ccco2)nc2ccccc21 (configuration not stated) | -5.65%
CCOC(=O)c1c(S(=O)(=O)NCC(=O)Nc2ccc(C)cc2)c(C)n(C)c1C | -0.327%
CCOC(=O)C(=CNc1cccc(C)n1)C(=O)OCC | -3.11%
O=C(CN1CCN(Cc2ccccc2)CC1)Nc1ccc(F)c(F)c1 | -16.4%
CCOC1=C2[C@H]([C@H]3C(=O)N(c4ccccc4)C(=O)[C@H]3C1)[C@@H](c1ccccc1)N(S(=O)(=O)c1ccc(C)cc1)[C@H]2c1ccccc1 | 0.0406%
CN1OC[C@@H]2CN(C(=O)c3cccnc3)[C@H](c3ccc(N4CCCCC4)cc3)C[C@@H]21 | 33.1%

Structure (SMILES) | max response, negative = inhibition
Nc1ccc2[nH]c(=S)sc2c1 | -18.8%
CCc1ccc2c(c1)NC(=O)C2(C)Cc1ccc(OC(F)(F)F)cc1 (configuration not stated) | 16.6%
CCOc1cc(CNCc2ccccn2)ccc1OCC(=O)NC(C)(C)C | -58.7% (active)
C=CCN1CCN(c2ccncc2S(=O)(=O)N2CCN(C)CC2)CC1 | 26.6%
CC1CN(CCOc2ccccc2[N+](=O)[O-])CC(C)O1 (configuration not stated) | -93.5% (active)
OC(c1cc(Cl)cc(Cl)c1)c1ncc(-c2ccccc2C(F)(F)F)[nH]1 (configuration not stated) | 2.77%
COc1ccc(C2=Nc3ccccc3NC(=O)C2N(C(=O)c2cc3ccccc3[nH]2)c2ccccc2)cc1 (configuration not stated) | -13.2%
O=C1c2ccccc2C(=O)C1C(=O)C1CC1 | 4.87%
C/C(=N\NS(=O)(=O)c1cccc([N+](=O)[O-])c1)c1cc2ccccc2o1 | -65.1% (active)
CCOc1ccc(NS(=O)(=O)c2ccc(C(=O)NCC3CCCO3)cc2)cc1 (configuration not stated) | -69.2% (active)
CCOc1ccc(CNC(=O)CCC(=O)N2CCSc3ccccc32)cc1 | 10.8%
COc1ccc(CCC(C)N2CCc3ccccc3C2)cc1 (configuration not stated) | -112% (active)
Cc1nn(C)cc1C(=O)NNC(=S)Nc1ccc(Cl)cc1 | -63.2% (active)
Nc1nc2cc(Cl)ccc2n1N | 0%
COc1ccc(-c2ccc(Nc3ccc(S(=O)(=O)N4CCCC4)cc3)nn2)cc1OC | 39.5%
CCOC(=O)c1ccc2[nH]c(C)c(CN3CCN(C)CC3)c(=O)c2c1 | 0%
CCOc1ccc(/C=C2\SC(=S)N(NC(=O)c3ccncc3)C2=O)cc1OC | -13.1%
CN(C)Cc1ccccc1C1(O)c2ccccc2CSc2ccccc21 (configuration not stated) | -12.3%
CC(C=Cc1ccccc1)=NNS(=O)(=O)c1ccc([N+](=O)[O-])cc1 | -22%
O=C(/C=C\c1ccc2c(c1)OCO2)NC1(C(=O)Nc2ccc3c(c2)OCCO3)CCCCC1 | -59.6% (active)
FC(F)(F)c1cccc(-c2nc3ccccc3n2C(c2ccccc2)c2nc3ccccc3[nH]2)c1 (configuration not stated) | 7.98%
COc1cc(NS(=O)(=O)c2ccc3ccccc3c2)c2ncccc2c1 | -25.7%

Structure (SMILES) | max response, negative = inhibition
Cc1cc(NC(=O)c2ccc(F)cc2)ccc1NC(=O)c1ccco1 | -99.6% (active)
CCc1nc2c(OCCc3cccc(OC)c3)cccn2c1N(C)C(=O)c1ccc(C)cc1 | -6.67%
c1cc(-c2nn[nH]n2)ccc1CN1CCCCC1 | -18.9%
CN(Cc1ccccc1F)C(=O)C(Cc1ccccc1)NC(=O)c1ccccc1 (configuration not stated) | 41.6%
CC1(C(=O)NCc2ccccc2)CSCC(=O)N1CCCn1ccnc1 (configuration not stated) | 11.4%
O=C(/C=C/[C@H]1O[C@@H](n2ccc(=O)[nH]c2=O)[C@H](O)[C@@H]1O)NCc1ccccn1 | 9.97%
Cc1cc(C)c(NC(=O)CN2CCCCCC2)c(C)c1 | 1.9%
COCCN1C(=O)N[C@@H](CCc2ccccc2)[C@H](C(C)=O)[C@H]1C | 2.91%
CCn1c(=S)[nH]c2sc3c(c2c1=O)CCCCC3 | -15.3%
Cn1cnc(S(=O)(=O)N2C[C@@H](O)COC[C@@H]3O[C@H](CC(=O)NC4CCC4)CC[C@H]32)c1 | 17.2%
COc1ccc(/C(N)=N/OC(=O)Cc2ccccc2)cc1 | -0.193%
COc1ccc(NC(=O)CN(C)C(=O)c2cc(C3CC3)nn2-c2ccccc2)cc1 | -0.552%
CN(C)C(=O)c1cccc(-c2cnc3c(NC=O)cc(-c4ccc(C(=O)N5CCOCC5)cc4)cn23)c1 | -15.4%
CCCOc1ccc(F)cc1-c1cc(C(=O)NCc2ccc(F)cc2)[nH]n1 | -2.32%
Cc1cccc(C(=O)C(O)(c2ccccc2)C2CCCCC2=O)c1 (configuration not stated) | 6.43%
COc1ccccc1C(=O)Nc1ccc(NC(=O)c2ccco2)c(C)c1 | 2.58%
Cc1ccc(NC(=O)CN2CCc3ccccc3C2)cc1 | -84.2% (active)
Cc1cccc(C)c1NC(=O)C(c1cccc(F)c1)N1CCN(C)CC1 (configuration not stated) | -13.2%
CC1CN(C(=O)CCC(=O)NCCCN2CCC(Cc3ccccc3)CC2)c2cc(Cl)ccc2O1 (configuration not stated) | -69.6% (active)
CCN(CC)c1ccc(/C=N/Nc2nc(C)cc(C)n2)c(O)c1 | -81.5% (active)
CCCCCc1c(-c2cccc(Br)c2)ncn1CCc1ccccc1OC | 19.8%
